Shown are actives, neighbours in structure and some others; about 3.5% of the full set was active somewhere.
MITF inh: MITF inhibitors, primary screen, biochemical, AlphaScreen, human; AID 1259374, 2018; 650,000 tested, 0.91% active; Microphthalmia-associated transcription factor (Homo sapiens), O75030; inhibition, % at 2.6 µM; AlphaScreen MITF homodimerization, bead proximity signal; in the data active means inhibition above about 50%
FBW7 act: FBW7 E3 ligase activators, primary screen, biochemical, AlphaScreen, human; F-box/WD repeat-containing protein 7 (Homo sapiens), Q969H0; AlphaScreen FBW7–phospho-cyclin E peptide binding, activator screen; normalized activity (activation), % at 26.1 µM; 650,000 tested, 0.13% active; AID 1259310, 2017; in the data active means normalized activity above about 1.9%;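 further: purified mutant Fbw7 with reduced substrate affinity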
TEAD-YAP block: TEAD-YAP interaction inhibition, primary screen, TEAD-YAP interaction inhibitor project, luminescence, HEK-TIYL cells | TEAD-Gal4/YAP UAS-luciferase luminescence | inhibition, % at 9.12 µM | 640,000 tested, 1.4% active | AID 1259422, 2018; in the data active means inhibition above about 32%
GPR151 ag: activators of human GPR151, primary screen, cell-based, PathHunter beta-arrestin, luminescence | G-protein coupled receptor 151 (Homo sapiens), Q8TDV0 | 650,000 tested, 1% active | PathHunter beta-arrestin GPR151 cells | activation, % at 11.2 µM | AID 1508602, 2020; in the data active means activation above about 4.9%
Target sequence (Q8TDV0 whole entry, looked up): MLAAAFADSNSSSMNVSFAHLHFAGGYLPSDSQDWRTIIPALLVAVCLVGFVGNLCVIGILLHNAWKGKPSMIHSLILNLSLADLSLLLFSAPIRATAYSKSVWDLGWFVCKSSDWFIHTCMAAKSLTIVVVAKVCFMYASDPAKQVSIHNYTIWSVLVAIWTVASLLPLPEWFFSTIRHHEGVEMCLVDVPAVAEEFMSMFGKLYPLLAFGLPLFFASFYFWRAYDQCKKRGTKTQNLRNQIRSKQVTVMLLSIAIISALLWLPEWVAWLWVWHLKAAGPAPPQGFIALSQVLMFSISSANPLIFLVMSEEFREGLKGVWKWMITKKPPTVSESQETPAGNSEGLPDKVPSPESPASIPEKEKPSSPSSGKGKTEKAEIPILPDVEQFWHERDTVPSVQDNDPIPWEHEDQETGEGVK
MITF confirm: MITF inhibitors, retest of hits, confirmation, biochemical, AlphaScreen, triplicate. shares compounds with MITF inh. AlphaScreen MITF homodimerization, biotin/His-MITF beads. inhibition, % at 2.6 µM. 4,700 tested, 16% active. AID 1259372, 2018;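 active means inhibition above a cutoff derived from the DMSO control wells, cut at about 28% in these data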;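 further: inhibitors lower the bead chemiluminescence by keeping MITF from dimerizing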
AlphaScreen DR: AlphaScreen optical interference compounds, dose response, counter-screen, biochemical, HTS; AlphaScreen optical interference counterscreen, cell-free; IC50, µM; 480 tested, 6% active; shares compounds with MITF inh; AID 1259373, 2018; call rule not given here
AS interf ctr: AlphaScreen optical interference compounds, counter-screen for MITF inhibitor project, biochemical, triplicate. LysRS AlphaScreen counterscreen, signal interference. shares compounds with MITF inh. inhibition, % at 2.6 µM. 4,700 tested, 7.6% active. AID 1259376, 2018;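 active means inhibition above a cutoff derived from the DMSO control wells, cut at about 30% in these data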
Numbers stand for hits; - = inactive; . = no result shown.

SMILES	MITF inh	FBW7 act	TEAD-YAP block	GPR151 ag	MITF confirm	AS interf ctr	others
CN(C)CCNC(=O)Nc1ccccc1	-	-	-	-	.	.
COc1ccc(CN2CCN(Cc3ccco3)CC2)cc1OC	71	-	-	-	-	-
CC(=O)c1cccc(-c2ccc(NCCc3ccccn3)nc2)c1	-	-	-	-	.	.
CCOc1ccc(CN2CCN(Cc3cc(OC)ccc3OC)CC2)cc1	79.0	-	-	-	-	-
CN(C)C(=O)N1CCN(S(=O)(=O)c2cccc([N+](=O)[O-])c2)CC1	77	-	-	-	30	-	AlphaScreen DR=-
COc1ccc(-c2cc(C(=O)NCc3cccnc3)no2)cc1	-	-	-	-	.	.
C=CCOC(=O)c1ccccc1C(=O)OCC(F)(F)C(F)F	-	-	-	-	.	.
COC(C)(C)CNC(=O)C1CCN(C2CCN(Cc3cccc(C)n3)CC2)CC1	81	-	-	-	73	-	AlphaScreen DR=-
CCCCNCCOCCOc1c(C)cccc1Cl	-	-	-	-	.	.
CNC(=O)/C(C#N)=C/c1ccc(-c2cccc([N+](=O)[O-])c2)o1	-	-	-	-	.	.
CC1c2cccn2CCN1S(=O)(=O)c1c(Cl)cccc1Cl (stereo not given)	-	-	-	-	.	.
O=C(Nc1ccccc1F)C1CC(=O)N(c2ccc(Cl)cc2)C1 (stereo not given)	-	-	-	-	.	.
COc1ccc(NC(=S)Nc2ccc(S(N)(=O)=O)cc2)c(OC)c1	-	-	-	-	.	.
COc1cccc(CN2CCC(N3CCN(c4ccccc4OC)CC3)CC2)c1	56	-	-	-	-	-
CC(C)(C)NC(=O)C(=O)NNC(=O)c1ccc([N+](=O)[O-])cc1[N+](=O)[O-]	66	-	-	-	-	-
CCN1CCN(C(=O)c2cc(S(=O)(=O)N3CCCCC3)c[nH]2)CC1	-	-	-	-	.	.
O=[N+]([O-])c1cccc(CN2CCN(S(=O)(=O)c3ccc(F)cc3)CC2)c1	57	-	-	-	-	-
CCC(C)N1C(=O)C2C(C(=O)Nc3cccc(OC)c3)C3C=CC2(O3)C1C(=O)NC1CCCCC1 (stereo not given)	-	-	-	-	.	.
COC(=O)c1ccc(C(=O)OC)c(NC(=O)c2ccc(C)c([N+](=O)[O-])c2)c1	-	-	-	-	.	.
Cc1ccc(C)n1C(Cc1c[nH]c2ccccc12)C(=O)O (stereo not given)	87	-	-	-	73	-	AlphaScreen DR=-
Cc1onc(-c2ccccc2)c1C(=O)NC1=NCCS1	-	-	-	-	.	.
Cc1nnc(SCc2nc3ccccc3[nH]2)n1C	74	-	-	-	-	-
Oc1ccc(CNc2ccccc2Cl)c2cccnc12	68	-	-	-	51	92
c1ccc2c(CN3CCN(Cc4ccncc4)CC3)cccc2c1	54.6	-	-	-	-	-
Cc1ccc(C(=O)O)cc1-c1ccc(/C=C2/SC(=O)NC2=O)o1	-	-	-	-	.	.
SMILES	MITF inh	FBW7 act	TEAD-YAP block	GPR151 ag	MITF confirm	AS interf ctr	others
CCN(CC(=O)Nc1cccc(OC)c1)CC(=O)Nc1ccc(C)cc1Cl	61.7	-	-	-	-	-
N#CCCn1cc(CNCc2ccccc2)c(-c2ccccc2)n1	54	-	-	-	-	-
Nc1cccc(-c2nc(NCCCN3CCCC3=O)c3ncn(CCN4CCCC4=O)c3n2)c1	-	-	-	-	.	.
CN(C)CCCNc1ncnc2sccc12	73	-	-	-	-	-
CC12CC3(C)CC(C)(C1)CC(c1ccc(Br)c(Br)c1)(C2)C3	-	-	-	-	.	.
COC(=O)Cc1c(C)c2ccc(OCC(N)=O)c(C)c2oc1=O	73	-	-	-	-	-
COc1ccccc1CNCc1cc(Br)ccc1OC	70	-	-	-	-	-
